Read-out in test [1]: TIMP metallopeptidase inhibitor 1 (TIMP1), TIMP1 (gene 7076)
The test is described as follows: BSK_hDFCGF_TIMP1: BioMAP Diversity Plus: hDFCGF Assay for TIMP metallopeptidase inhibitor 1 (TIMP1) Biomarker Activity (AID 2283062). The note with it: primary human foreskin fibroblasts; actives raise or lower the signal. Put shortly:
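Fibroblasts from human foreskin are treated with test chemical and harvested at 24 h. TIMP-1 is quantified by ELISA, and gain or loss of signal is scored against DMSO.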

Read-out in test [2]: Matrix Metallopeptidase 1 (MMP1), MMP1 (gene 4312)
Put plainly: BSK_hDFCGF_MMP1: BioMAP Diversity Plus: hDFCGF Assay for Matrix Metallopeptidase 1 (MMP1) Biomarker Activity (AID 2283064). The note with it: primary human foreskin fibroblasts; actives raise or lower the signal. Put shortly:
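ELISA read-out of MMP1 from human foreskin fibroblasts (primary skin cells), 24 h post-dose. Gain or loss of signal was fitted bidirectionally versus DMSO negative control; cytotoxicity was checked by SRB in parallel cultures.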

Read-out in test [3]: Vascular cell adhesion molecule 1 (VCAM1), VCAM1 (gene 7412)
The test is described as follows: BSK_hDFCGF_VCAM1: BioMAP Diversity Plus: hDFCGF Assay for Vascular cell adhesion molecule 1 (VCAM1) Biomarker Activity (AID 2283065).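 As to AC50: VCAM-1 protein level quantified by ELISA after 24 h chemical exposure.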 The note with it: primary human foreskin fibroblasts; actives raise or lower the signal. Put shortly: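 Cells are dosed, cultured for 24 h, then VCAM-1 is quantified by ELISA; signal increases and decreases are both fitted relative to DMSO.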

Read-out in test [4]: Plasminogen activator inhibitor-1 (PAI1), SERPINE1 (gene 5054)
The test is described as follows: BSK_hDFCGF_PAI1: BioMAP Diversity Plus: hDFCGF Assay for Plasminogen activator inhibitor-1 (PAI1) Biomarker Activity (AID 2283066). The note with it: primary human foreskin fibroblasts; actives raise or lower the signal. Put shortly: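 ELISA readout of PAI-1 from primary human skin fibroblast cultures, 24 h after compound addition. Gain or loss of signal was fitted bidirectionally against DMSO baseline.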

Read-out in test [5]: Intercellular Adhesion Molecule 1 (ICAM1), ICAM1 (gene 3383)
Put plainly: BSK_KF3CT_ICAM1: BioMAP Diversity Plus: KF3CT Assay for Intercellular Adhesion Molecule 1 (ICAM1) Biomarker Activity (AID 2283067). The note with it: primary human keratinocytes with fibroblasts; actives raise or lower the signal. Put shortly:
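Dose the keratinocyte/fibroblast co-culture, wait 24 h, measure ICAM-1 by ELISA, then fit increases or decreases against DMSO. Cytotoxicity is checked in parallel cultures by SRB total-protein staining.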

Read-out in test [6]: Interferon-gamma inducible Protein 10 (IP10), CXCL10 (gene 3627)
Put plainly: BSK_KF3CT_IP10: BioMAP Diversity Plus: KF3CT Assay for Interferon-gamma inducible Protein 10 (IP10) Biomarker Activity (AID 2283068). The note with it: primary human keratinocytes with fibroblasts; actives raise or lower the signal. Put shortly:
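Signal is secreted/surface IP-10 by ELISA in a human primary skin co-culture of keratinocytes and foreskin fibroblasts, taken 24 h post-dosing; DMSO served as negative control.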

Read-out in test [7]: Interleukin-1 alpha (IL1a), IL1A (gene 3552)
The test is described as follows: BSK_KF3CT_IL1a: BioMAP Diversity Plus: KF3CT Assay for Interleukin-1 alpha (IL1a) Biomarker Activity (AID 2283070). The note with it: primary human keratinocytes with fibroblasts; actives raise or lower the signal. The method in brief: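 Primary skin co-culture (keratinocytes, foreskin fibroblasts), 24 h exposure; ELISA for IL-1a; bidirectional curve fit vs DMSO.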

Read-out in test [8]: TIMP metallopeptidase inhibitor 2 (TIMP2), TIMP2 (gene 7077)
Put plainly: BSK_KF3CT_TIMP2: BioMAP Diversity Plus: KF3CT Assay for TIMP metallopeptidase inhibitor 2 (TIMP2) Biomarker Activity (AID 2283071). The note with it: primary human keratinocytes with fibroblasts; actives raise or lower the signal. The method in brief:
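ELISA readout of TIMP-2 in keratinocyte plus foreskin fibroblast co-cultures (human skin primary cells), 24 h post-dose. Gain or loss of signal fitted relative to DMSO.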

Read-out in test [9]: Transforming growth factor beta 1 (TGFb1), TGFB1 (gene 7040)
Put plainly: BSK_KF3CT_TGFb1: BioMAP Diversity Plus: KF3CT Assay for Transforming growth factor beta 1 (TGFb1) Biomarker Activity (AID 2283072). The note with it: primary human keratinocytes with fibroblasts; actives raise or lower the signal. Put shortly: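 Read-out: ELISA for TGF-b1 in keratinocyte/foreskin fibroblast human skin co-culture, 24 h after dosing; bidirectional curve fit vs DMSO baseline; gain or loss of signal scored.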

Read-out in test [10]: C-C motif chemokine 2 (Homo sapiens) (UniProt P13500)
The test is described as follows: BSK_KF3CT_MCP1: BioMAP Diversity Plus: KF3CT Assay for Monocyte Chemoattractant Protein 1 (MCP1/CCL2) Biomarker Activity (AID 2283073). The note with it: primary human keratinocytes with fibroblasts; actives raise or lower the signal. The method in brief:
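Keratinocytes and foreskin fibroblasts were co-cultured, dosed with chemical, and sampled 24 h later. MCP-1 was quantified by ELISA, and the endpoint was analyzed with bidirectional fitting using DMSO as negative control.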

Read-out in test [11]: Matrix Metallopeptidase 9 (MMP9), MMP9 (gene 4318)
Put plainly: BSK_KF3CT_MMP9: BioMAP Diversity Plus: KF3CT Assay for Matrix Metallopeptidase 9 (MMP9) Biomarker Activity (AID 2283074).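 As to AC50: MMP9 protein level quantified by ELISA in the co-culture.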 The note with it: primary human keratinocytes with fibroblasts; actives raise or lower the signal. The method in brief: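 ELISA read-out of MMP-9 at 24 h post-dosing in a co-culture of human skin keratinocytes and foreskin fibroblasts. Gain or loss of signal was fitted in both directions against DMSO.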

Read-out in test [12]: urokinase plasminogen activator (uPA), PLAU (gene 5328)
Put plainly: BSK_KF3CT_uPA: BioMAP Diversity Plus: KF3CT Assay for urokinase plasminogen activator (uPA) Biomarker Activity (AID 2283075). The note with it: primary human keratinocytes with fibroblasts; actives raise or lower the signal. The method in brief:
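Skin co-culture (keratinocytes + foreskin fibroblasts), human primary; 24 h post-dose; uPA by ELISA; gain/loss fit vs DMSO baseline.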

Read-out in a further test: CD40, CD40 (gene 958)
The test is described as follows: BSK_LPS_CD40: BioMAP Diversity Plus: LPS Assay for CD40 Biomarker Activity (AID 2283076). The note with it: primary human HUVEC with PBMC; actives raise or lower the signal. Put shortly: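 CD40 signal, measured by ELISA, is fitted in both directions relative to DMSO vehicle. The system is an LPS-driven human vascular primary co-culture of endothelial cells and PBMC, sampled 24 h after compound addition.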

Read-out in test [13]: E-selectin (Homo sapiens) (UniProt P16581)
The test is described as follows: BSK_LPS_Eselectin: BioMAP Diversity Plus: LPS Assay for Eselectin Biomarker Activity (AID 2283077). The note with it: primary human HUVEC with PBMC; actives raise or lower the signal. Put shortly:
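Signal of E-selectin, detected by ELISA, served as the endpoint; cells were umbilical vein endothelium with PBMC, read 24 h after treatment. DMSO defined baseline, and both increases and decreases were fitted.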

Read-out in test [14]: Interleukin-8 (IL8), CXCL8 (gene 3576)
The test is described as follows: BSK_LPS_IL8: BioMAP Diversity Plus: LPS Assay for Interleukin-8 (IL8) Biomarker Activity (AID 2283078). The note with it: primary human HUVEC with PBMC; actives raise or lower the signal. Put shortly: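 Endothelial cells and PBMC from human donors are co-cultured, treated with chemicals and LPS, then assayed for IL-8 by ELISA after 24 h. Parallel SRB staining (0.1% SRB after 10% TCA fixation, 560 nm) flags cytotoxicity.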

The nature of test [15]: BSK_LPS_SRB: Viability Assessment in the BioMAP Diversity Plus: LPS Assay (AID 2283079).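 Also: total protein by sulforhodamine B absorbance as a cytotoxicity measure; measured one day after compound addition.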 The note with it: primary human HUVEC with PBMC. The method in brief: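 Overt cytotoxicity was gauged by sulforhodamine B total-protein staining in a primary human vascular endothelial and mononuclear cell co-culture 24 h post-dosing. Activity was fitted in both directions relative to DMSO.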

Read-out in test [16]: Interleukin-1 alpha (IL1a), IL1A (gene 3552)
The test is described as follows: BSK_LPS_IL1a: BioMAP Diversity Plus: LPS Assay for Interleukin-1 alpha (IL1a) Biomarker Activity (AID 2283080). The note with it: primary human HUVEC with PBMC; actives raise or lower the signal. Put shortly:
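Measured: IL-1 alpha via ELISA at 24 h in LPS-activated human umbilical vein endothelium–PBMC co-culture. Baseline: DMSO, bidirectional fitting.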

The nature of test [17]: BSK_KF3CT_SRB: Viability Assessment in the BioMAP Diversity Plus: KF3CT Assay (AID 2283069). The note with it: primary human keratinocytes with fibroblasts. The method in brief:
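SRB read-out at 560 nm (0.1% stain, TCA-fixed cells) gauges overt cytotoxicity in a human skin keratinocyte–fibroblast co-culture 24 h post-dosing. Signal change was fitted bidirectionally relative to DMSO control.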

Read-out in test [18]: Monocyte Chemoattractant Protein-1 (MCP1), CCL2 (gene 6347)
Put plainly: BSK_LPS_MCP1: BioMAP Diversity Plus: LPS Assay for Monocyte Chemoattractant Protein-1 (MCP1) Biomarker Activity (AID 2283081). The note with it: primary human HUVEC with PBMC; actives raise or lower the signal. Put shortly:
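LPS-stimulated HUVEC/PBMC co-culture; chemical, 24 h; MCP-1 by ELISA; bidirectional fit vs DMSO; cytotoxicity via SRB (0.1% stain, 10% TCA fix, 560 nm) in parallel wells.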

Structures are written as SMILES. The source made the active and inactive calls. The calls were made as follows: active = hit-call score of the fitted dose curve at least 0.9, where 1 is the maximum; inactive = score below 0.9.

E-selectin (Homo sapiens), sequence (P16581 whole entry, looked up): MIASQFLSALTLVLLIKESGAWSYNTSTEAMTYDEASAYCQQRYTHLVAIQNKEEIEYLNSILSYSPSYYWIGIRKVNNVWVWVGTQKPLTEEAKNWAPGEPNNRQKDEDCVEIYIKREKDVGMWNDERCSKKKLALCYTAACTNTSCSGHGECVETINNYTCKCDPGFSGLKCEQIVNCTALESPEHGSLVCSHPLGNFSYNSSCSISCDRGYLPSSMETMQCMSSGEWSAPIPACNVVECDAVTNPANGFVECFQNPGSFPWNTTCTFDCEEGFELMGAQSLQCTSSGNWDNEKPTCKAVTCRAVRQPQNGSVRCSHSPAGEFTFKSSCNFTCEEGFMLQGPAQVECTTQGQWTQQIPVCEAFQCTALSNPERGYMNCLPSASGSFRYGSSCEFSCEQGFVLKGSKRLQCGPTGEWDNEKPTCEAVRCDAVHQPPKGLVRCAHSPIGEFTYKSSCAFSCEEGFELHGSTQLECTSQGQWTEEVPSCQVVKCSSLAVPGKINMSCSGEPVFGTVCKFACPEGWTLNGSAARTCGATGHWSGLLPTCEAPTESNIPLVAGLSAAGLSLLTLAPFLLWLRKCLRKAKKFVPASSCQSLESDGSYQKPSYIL

In general, AC50 refers to the midpoint of the concentration-response curve, whichever way the signal moves. Take `Cc1ccc(O)c(C)c1`: the outcome in test [1], in test [2], in test [3], in [4], in test [5] and in test [6] was inactive. Moreover, the outcome in [7], in test [8], in test [9], in test [10], in test [11] and in test [12] was inactive. Moreover, the result in [13], in test [14], in test [15] and in test [16] was inactive. Also, the AC50 with CD40, CD40 (gene 958) is 11.6 µM (active).
In the case of `O=C(NC(=O)c1c(F)cccc1F)Nc1cc(Cl)c(OC(F)(F)C(F)F)c(Cl)c1`, the result in [1], in test [2], in [3], in [4], in test [5] and in test [6] was inactive. The outcome in test [17], in test [7], in test [8], in test [9], in [10] and in [11] was inactive. The outcome in test [12], in test [13], in [14], in [15] and in test [16] was inactive.
On to `Cc1cc(O)ccc1Cl`, for which the result in [1], in [2], in test [3], in [4], in [5] and in [6] was inactive. Further, the outcome in test [17], in [7], in [8], in test [9], in test [10] and in test [11] was inactive. Further, the result in test [12], in test [13], in [14], in test [15], in test [16] and in [18] was inactive.
Regarding `Sc1ccccc1`, the result in test [1], in test [2], in [3], in test [4], in [5] and in test [6] was inactive. Besides, the result in test [7], in test [8], in [9], in [10], in [11] and in test [12] was inactive. Also, the outcome in [13], in test [14], in test [15], in [16] and in [18] was inactive.
Consider `CC(c1ccc(O)cc1)(c1ccc(O)cc1)c1ccc(O)cc1`, for which the outcome in [1], in test [7], in [14] and in test [16] was inactive. Moreover, the AC50 in test [2] was 39.2 µM (active); in test [3] it was 8.14 µM (active); in test [4] it was 20.5 µM (active); in [5] it was 20 µM (active); in [6], 22.3 µM (active); in [8], 13.1 µM (active). In addition, the AC50 in test [9] is 11.4 µM (active); in [10] it was 20 µM (active); in test [11], 25.2 µM (active); in test [12], 20 µM (active); with CD40, CD40 (gene 958), 20 µM (active); in test [13], 32.7 µM (active). Besides, in test [15], the AC50 was 23.9 µM (active).
On to `O=C(O)C(F)(F)C(F)(F)C(F)(F)C(F)(F)C(F)(F)F`, for which the result in test [1], in [2], in [3], in test [4], in test [5] and in test [6] was inactive. In addition, the outcome in [7], in test [8], in [9], in test [10], in test [11] and in test [12] was inactive. Moreover, the outcome in test [13], in test [14], in test [15], in test [16] and in [18] was inactive.

Values taken from PubChem BioAssay (EPA / NIEHS).
